An excerpt weighted towards active compounds, which were near 8% of everything screened.
MCF10A rerep: A quantitative high throughput screen for small molecules that induce DNA re-replication in MCF 10a normal breast cells | Potency, µM (series often up to 46.1 µM), actives largely listed as activators | hit rate 2.9% among 350,000 | AID 624296, 2012 | MCF 10A DNA re-replication, Hoechst nuclear intensity, 48 h; also: nearly all actives have a fitted effect of over 50% in size
SW480 rereplic: A quantitative high throughput screen for small molecules that induce DNA re-replication in SW480 colon adenocarcinoma cells; SW480 DNA re-replication, Hoechst DNA content imaging, 48 h; AID 624297, 2012; Potency, µM (highest dose often 46.1 µM), actives largely listed as activators; hit rate 1.8% among 340,000; also: nearly all actives have a fitted effect of over 55% in size
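Treated cells incubate 48 hr (37 C, 5% CO2), are stained 40 min with Hoechst, and nuclear fluorescence is enumerated; a rise in nuclei with high DNA signal marks re-replication.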
HT1080NT lethal: qHTS for induction of synthetic lethality in tumor cells producing 2HG: qHTS for the HT-1080-NT fibrosarcoma cell line; HT-1080-NT fibrosarcoma viability, CellTiter-Glo ATP luminescence, 48 h; Potency, µM (titrated, usually from 46.1 µM), hits mostly cytotoxic; hit rate 1.6% among 360,000; AID 686970, 2013;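 also: NT is the 2HG producing partner of a matched IDH1 knockdown line; nearly all actives have a fitted effect of over 55% in size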
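A 48-hour cytotoxicity screen used HT-1080-NT cells plated 2 hours before compound delivery. ATP-based CellTiter-Glo luminescence measured viability, normalized to DMSO and no-cell controls.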
HT1080 IDH1KD tx: qHTS for induction of synthetic lethality in tumor cells producing 2HG: qHTS for the HT-1080-IDH1KD cell line; HT-1080 IDH1 knockdown viability, ATP luminescence, 48 h; hit rate 2% among 360,000; AID 686971, 2013; Potency, µM (titrated, usually from 46.1 µM), actives largely listed as cytotoxic
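Using the IDH1-knockdown HT-1080 line run in the same batch and compound series as the NT line, viability after 48 h at 37 °C was determined by CellTiter-Glo luminescence and expressed as % activity.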
KB-3-1 tox: qHTS assay for MDR1-selective chemotherapeutics: Primary screen using the parental adenocarcinoma cell KB-3-1 | KB-3-1 viability, CellTiter-Glo ATP luminescence, 72 h | Potency, µM (top dose mostly 46.1 µM), usual class: cytotoxic | hit rate 1.4% among 400,000 | AID 1347075, 2019; also: nearly all actives have a fitted effect of over 60% in size
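Screening of KB-3-1 cells (DMEM, 10% FBS, phenol-red free) ran from lowest to highest compound concentration; after 72 h at 37 °C viability was read luminescently and curves fitted.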
KB-V1 MDR tox: qHTS assay for MDR1-selective chemotherapeutics: Primary screen using the drug-selected MDR subline cells KB-V1. KB-V1 MDR cells viability, CellTiter-Glo, 72 h. Potency, µM (highest dose often 46.1 µM), actives largely listed as cytotoxic. hit rate 3.4% among 400,000. AID 1347076, 2019; also: nearly all actives have a fitted effect of over 60% in size
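In this primary screen, KB-V1 cells overexpressing P-gp are incubated with library compounds (lowest to highest concentration) for 72 h at 37 degrees C before a luminescent ATP viability read.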
A number is an active result; n = inactive; u = inconclusive; x = no result shown; ! = a repeat was not active. Calls follow the shape of the dose curve; as a rule, active = well fitted curve in the direction sought with a large enough effect; inconclusive = small, poorly fitted or top-dose-only effect, or another doubt; inactive = no such curve, though single readings can be large; an effect the other way counts as inactive or inconclusive.

SMILES	MCF10A rerep	SW480 rereplic	HT1080NT lethal	HT1080 IDH1KD tx	KB-3-1 tox	KB-V1 MDR tox
CC(=O)/C(=N\Nc1ccccc1)Sc1cccc2cccnc12	n	n	n	n	n	n
Cc1ccc2c(=O)n3c(nc2c1)C(Cc1ccc(O)cc1)NC(=O)c1cccnc1-3 (stereo not drawn)	x	x	n	n	n	u
O=c1c(Cc2c(F)cccc2Cl)c(O)ccn1C1CCCCCC1	0.18µM	n	n	n	n	n
CCc1ccc(NC(=O)c2ccc(F)c(S(=O)(=O)NCC3COc4ccccc4O3)c2)cc1 (stereo not drawn)	n	n	n	n	u	3.3µM
O=C(Nc1ccc(F)c(Cl)c1)C1CCCC1	u	5.8µM	n	n	n	n
COC(=O)c1[nH]c(C)c(/C(O)=C2\C(=O)C(=O)N(CCN(C)C)C2c2cccs2)c1C (stereo not drawn)	n	n	n	n	n	n
CCN(CC)c1ccc(NC(=O)c2cc(C)nc3c2c(C)nn3-c2ccc(C)cc2)c(C)c1	x	x	x	x	n	n
Cc1ccc(CNc2nc(NC(C)C)nc3ccsc23)c(C)c1	x	x	u	u	n	n
CC1CCc2cc(F)ccc2N1C(=O)CSc1nnc(-c2cccs2)n1C (stereo not drawn)	n	n	n	n	n	7.31µM
COCCSc1nc2c(c(=O)[nH]c(=O)n2C)n1CCCc1ccccc1	1.5µM	n	n	n	n	n
COc1cccc(-c2nnc3sc(-c4cccs4)nn23)c1	n	n	n	n	n	n
Cc1ccc(CSCCNC(=O)c2cccc([N+](=O)[O-])c2)cc1	n	n	n	n	n	18.4µM
CC(=O)Nc1ccc(Oc2sc(C(=O)c3ccccc3)c(N)c2C#N)cc1	21µM	u	u	16µM	n	n
O=C(c1ccc(CS(=O)c2cccc(Cl)c2)o1)N1CCCCCC1 (stereo not drawn)	n	n	n	n	n	23µM
CCCn1c(NC(=O)c2ccc(C)cc2)nc2ccccc21	u	u	n	n	u	u
Cc1ccc(S(=O)(=O)Oc2ccccc2/C=N/NC(N)=S)cc1	u	n	4.5µM	u	6.5µM	u
CCOc1ccc(-n2c(SCC(=O)N3CCOCC3)nc3c([nH]c4ccccc43)c2=O)cc1	x	x	x	x	n	u
CCn1c(=N)c(C(=O)NCc2ccccc2)cc2c(=O)n3cccc(C)c3nc21	x	x	x	x	n	n
CCCCn1c(NCc2ccccn2)nc2ccccc21	n	n	n	u	n	13µM
Cc1ccc(C(=O)NC2CCc3ccccc3C2=O)cc1 (stereo not drawn)	n	n	n	n	n	n
COc1ccc(CC(N)c2csc(NC(=O)c3cccc(OC(F)(F)F)c3)n2)cc1 (stereo not drawn)	x	x	20.6µM	20.6µM	u	u
COc1ccc(-c2c3c(=O)n(C)c(=O)n(C)c3c3n2-c2ccccc2NC3c2ccco2)cc1 (stereo not drawn)	x	x	x	x	n	n
Cc1cc2cc(CN(Cc3ccco3)S(=O)(=O)c3c(C)ccc4nsnc34)c(=O)[nH]c2cc1C	u	u	u	u	3.26µM	1.64µM
O=S(=O)(c1ccc2[nH]c3c(c2c1)CCCC3)N1CCN(c2cccc(C(F)(F)F)c2)CC1	x	x	x	x	n	n
Cc1ccc(SC(C)C(=O)NC(N)=O)c(C)c1 (stereo not drawn)	0.581µM	n	n	n	n	u
CCOc1cc(-c2nnc(SCC(=O)Nc3ccc(F)c(F)c3)nc2-c2ccc(OC)c(OCC)c2)ccc1OC	x	x	x	x	n	n
COc1cc(OC)cc(N2C(=O)CSC23C(=O)Nc2ccccc23)c1 (stereo not drawn)	x	x	x	x	n	n
COc1cc(OC)c(NC(=O)N2CCc3c([nH]c4ccccc34)C2c2ccccc2F)cc1Cl (stereo not drawn)	x	x	x	x	n	n
CN(Cc1cn(C)nc1-c1ccc(Oc2ccccc2)cc1)Cc1cnc2ccccn12	23µM	n	29µM	n	n	n
O=C(C[C@H]1C(=O)N(c2ccccc2)C[C@@H]1Cc1ccccc1)Nc1ccccc1	x	x	n	n	23µM!	9.2µM!

From PubChem
